The list is not random: actives were taken first. Their share in the collection is about 2.9%.
PLC-beta3 inh = human PLC-beta3 inhibitors, primary screen, biochemical, fluorescence | 1-phosphatidylinositol 4,5-bisphosphate phosphodiesterase beta-3 (Homo sapiens), Q01970 | Purified PLC-beta3, fluorogenic substrate | inhibition, % at 12.2 µM | 370,000 compounds, 0.18% hits
ADAM10 inh = human ADAM10 inhibitors, primary screen, biochemical, QFRET, HTS; inhibition, % at 7 µM; 370,000 compounds, 0.62% hits; recombinant ADAM10, EDANS/DABCYL FRET peptide cleavage, 3 h; Disintegrin and metalloproteinase domain-containing protein 10 (Homo sapiens), O14672;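 active means inhibition above a per-campaign cutoff equal to the mean of compounds falling between control-based bounds plus 3 SD, cut at about 20% in these data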
ADAM17 inh = ADAM17 inhibitors, primary screen, biochemical, QFRET. recombinant ADAM17, EDANS/DABCYL FRET peptide cleavage. inhibition, % at 6.95 µM. 370,000 compounds, 0.83% hits;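 active means inhibition above the mean of compounds lying between control limits plus 3 SD, set per campaign, cut at about 8.5% in these data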
proKLK7 act = proKLK7 zymogen activators, primary screen, biochemical, fluorescence intensity; Kallikrein-7 (Homo sapiens), P49862; purified proKLK7, EDANS-DABCYL substrate fluorescence; 100% is mature enzyme control, 0% vehicle; activation, % at 7 µM; 370,000 compounds, 0.9% hits; AID 652039, 2013;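 active means activation above the mean of all tested compounds plus 3 SD, computed per campaign excluding outliers beyond control limits, cut at about 13% in these data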
Target sequence (P49862 whole entry, looked up): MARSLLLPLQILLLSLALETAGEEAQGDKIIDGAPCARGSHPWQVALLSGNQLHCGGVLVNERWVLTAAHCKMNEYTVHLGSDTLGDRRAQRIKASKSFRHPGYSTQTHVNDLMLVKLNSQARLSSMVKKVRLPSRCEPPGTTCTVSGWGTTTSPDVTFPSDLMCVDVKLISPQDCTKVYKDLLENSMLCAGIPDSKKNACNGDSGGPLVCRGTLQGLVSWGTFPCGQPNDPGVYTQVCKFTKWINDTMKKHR
PLCg1 inh = PLC-gamma1 enzyme inhibitors, primary screen, biochemical, fluorescence, purified enzyme. 1-phosphatidylinositol 4,5-bisphosphate phosphodiesterase gamma-1 (Homo sapiens), P19174. fluorogenic substrate. inhibition, % at 12.2 µM. 370,000 compounds, 0.84% hits. AID 720700, 2013; in the data active means inhibition above about 9.5%
PLCgamma1 ctr = PLC-gamma1 enzyme inhibitors, counter-screen for PLC-beta3 inhibitor project, biochemical, fluorescence; shares compounds with PLCg1 inh; purified PLC-gamma1, fluorogenic substrate; 3,300 compounds, 3.1% hits; inhibition, % at 12.3 µM; AID 743258, 2014; in the data active means inhibition above about 9.5%
PLCb3 confirm = PLC-beta3 inhibitor confirmation, biochemical, fluorescence, purified enzyme; shares compounds with PLCg1 inh; AID 743261, 2014; 3,300 compounds, 1% hits; inhibition, % at 12.3 µM; fluorogenic substrate fluorescence
Numbers stand for hits; . = inactive; / = no result given. Unless noted, no stated cut-off is given here; in the data, active means inhibition above about 11%; inactive means the rest.

SMILES | PLC-beta3 inh | ADAM10 inh | ADAM17 inh | proKLK7 act | PLCg1 inh | PLCgamma1 ctr | PLCb3 confirm
CC1CN(C(=S)NC2CCCC2)CC(C)O1 (stereo not drawn) | . | . | . | . | . | / | /
NC(=O)NC(=O)CSc1cccc(C(F)(F)F)c1 | . | . | . | . | 9.5 | . | .
O=C(OC12CCCN(C1)/C(=C/c1ccccc1)C2)c1ccccc1 (stereo not drawn) | . | . | . | . | . | / | /
CC(c1ccccc1)N1CC[C@H]2C=CC[C@@H](C(=O)Nc3ccc(F)c(F)c3)[C@H]2C1=O (stereo partly drawn) | . | . | . | / | . | / | /
CCCCC(=O)Nc1nnc(C)s1 | . | . | . | . | . | / | /
CCOC(=O)C1=C(COC(=O)CNC(=O)c2cc(OC)c(OC)c(OC)c2)NC(=O)NC1C (stereo not drawn) | . | . | . | . | . | / | /
O=C(CCc1n[nH]c(=O)[nH]c1=O)N1CCOCC1 | 11 | . | . | . | . | . | .
Cc1cc2oc(C(=O)Nc3nonc3C)c(C)c2cc1Cl | . | . | . | . | 13 | . | .
Cc1ccc(CN2CCN(Cc3cccc4c3OCO4)CC2CCO)cc1 (stereo not drawn) | 15.0 | . | . | . | . | . | .
CN(CC(=O)Nc1ccc(F)c(F)c1F)C1CCCCC1 | . | . | . | . | 10.5 | . | .
COc1ccc(N2C(=O)c3ccccc3NC2c2ccc(NC(C)=O)cc2)c(OC)c1 (stereo not drawn) | . | . | . | . | . | / | /
COC(=O)C1=C(C)N(Cc2ccccc2C(F)(F)F)C(=NCc2ccccc2)NC1c1cccc(F)c1 (stereo not drawn) | . | . | . | . | . | / | /
COc1ccc(NC(=O)CN(C)S(=O)(=O)c2ccccc2)c([N+](=O)[O-])c1 | . | . | . | . | . | / | /
O=c1[nH][nH]c2c1C(c1ccc(Cl)c(Cl)c1)OC(CCc1ccccc1)C2 (stereo not drawn) | . | . | . | . | . | / | /
Cc1cc(C)n2ncc(C(=O)Nc3ccc4c(c3)CCC4)c2n1 | . | . | . | / | . | / | /
COc1ccc2sc(N(CCCN(C)C)C(=O)c3ccc(S(=O)(=O)N4CCCC4)cc3)nc2c1 | . | . | . | . | 12 | . | .
COc1ccc(NC(=S)N(CCc2c(C)[nH]c3ccc(C)cc23)Cc2cccs2)cc1 | . | . | . | . | . | / | /
CCC1S/C(=N/N=C/c2cccs2)NC1=O (stereo not drawn) | . | . | . | . | 14.9 | . | .
CCCCOc1cccc(C(=O)Nc2ccc(NC(=O)c3cccs3)cc2)c1 | . | . | . | . | 9.6 | . | .
C=CCNC(=O)N1CCCC(C(=O)c2cccc(OC(C)C)c2)C1 (stereo not drawn) | . | . | . | . | 11 | . | .
COc1cccc(N2CCN(C(=O)CSc3nc4ncccc4[nH]3)CC2)c1 | . | . | . | . | . | / | /
NS(=O)(=O)c1ccccc1 | 11.2 | . | . | . | 15.4 | . | .
CC(C)c1onc(C(=O)N2CCCCCC2)c1[N+](=O)[O-] | . | . | . | . | 15 | . | .
CC(=O)c1ccc(OC(C)C)c(CSC(=N)N)c1 | 12.0 | . | . | . | 12.0 | . | .
Cc1ccc(S(=O)(=O)Nc2ccc3c(c2)CCC3)cc1C | . | . | . | . | 12.6 | . | .
SMILES | PLC-beta3 inh | ADAM10 inh | ADAM17 inh | proKLK7 act | PLCg1 inh | PLCgamma1 ctr | PLCb3 confirm
FC(F)(F)c1ccccc1NC(=S)OC1CCC12CCC(c1ccccc1)CC2 (stereo not drawn) | . | . | . | . | . | / | /
COc1cc(Cl)c(C)cc1NC(=O)CN(C)Cc1cccc(OC)c1OC | . | . | . | . | 10.2 | . | .
CCN(CC)C(=O)C[n+]1cccc(C(N)=O)c1 | . | . | . | . | 9.6 | . | .
CNc1ncc(C(=O)C(C)(C)C)s1 | . | . | . | . | 11.4 | . | .
Cc1ccc(S(=O)(=O)N(C)[C@H]2C[C@H]3c4[nH]c5cccc(-c6ccccc6)c5c4CCN3C(=O)[C@H]2[C@H](C)O)cc1 | . | . | . | . | . | / | /
CCC(=O)N1CCC1(C)C(=O)Nc1cccc(OC)c1OC (stereo not drawn) | . | . | . | . | . | / | /
O=C(N/N=C/c1ccccc1Br)c1ccc(CSc2cccc3cccnc23)cc1 | . | . | . | . | . | / | /
Cc1ccc(-c2noc(CCC(=O)NC3CCCC3)n2)cc1 | . | . | . | . | . | / | /
CC(=O)N1c2cc(S(=O)(=O)N3CCN(c4ccccc4F)CC3)c(Br)cc2CC1C (stereo not drawn) | . | . | . | . | . | / | /
O=C(CCNc1n[nH]c(=O)[nH]c1=O)N1CCOCC1 | . | . | . | . | 14 | . | .
COC(=O)[C@]12C[C@H](CC(=O)NCc3cccc4ccccc34)C(=O)N(Cc3ccccc3)C1=C[C@H](COCc1ccccc1)O[C@@H]2C | . | . | . | . | . | / | /
Cc1ccc(C(=O)C[n+]2cccc(C(N)=O)c2)cc1 | . | . | . | . | . | / | /
C/C=C/C(=O)Nc1cccc(C2=NOC3(C2)C[C@@H](C(N)=O)N(C(=O)c2cc([N+](=O)[O-])cc([N+](=O)[O-])c2C)C3)c1 (stereo partly drawn) | . | . | . | . | 10.8 | . | .
COc1ccc(NC(=O)Cc2ccc(C)cc2)c([N+](=O)[O-])c1 | 14 | . | . | . | . | . | .
COc1ccc(N2CCN(C(=O)COC(=O)c3ccc(-n4nc(C)cc4C)cc3)CC2)cc1 | . | . | . | . | . | / | /
CS(=O)(=O)N[C@@H]1C[C@@H]2O[C@H](CO)CC[C@@H]2O[C@@H]1CCc1ccc(-c2ccccc2F)cc1 | . | . | . | . | . | / | /
COc1cccc(NC(=S)N2CCCC2c2ccc(OC)c(OC)c2)c1 (stereo not drawn) | . | . | . | . | 11 | . | .
O=C(NCCc1cccs1)C1CC(c2c(Cl)cccc2Cl)=NO1 (stereo not drawn) | . | . | . | . | . | / | /
CC(=O)OCc1ccc(C2=CC(=O)CC(C)(C)C2=O)cc1 | . | . | . | . | . | / | /
COC(=O)C1CN(Cc2ccc(F)cc2)CCS(=O)(=O)N1Cc1ccc(OC)cc1 (stereo not drawn) | . | . | . | . | . | / | /
O=C(O)c1ccc(-n2c(-c3cc(-c4ccco4)[nH]n3)n[nH]c2=S)cc1 | . | . | . | . | 31 | 23 | .
CCCCNC(=O)C1(C)CCCCN1C(=O)c1cc2ccccc2s1 (stereo not drawn) | 13.1 | . | . | . | . | . | .
COc1ccc(CNCCS(=O)(=O)NCc2ccccc2)cc1 | . | . | . | . | . | / | /
CCC/C=C/c1ccc(CN2C(C)C(=O)N(Cc3cn(CC4CCCCC4)nn3)CCS2(=O)=O)cc1 (stereo not drawn) | . | . | . | . | . | / | /
COC(=O)CCCCCCCCC(O)CN1CCCCC1 (stereo not drawn) | 12 | . | . | . | . | . | .
CCC(=O)c1ccc(OCc2ccccc2)c(OC)c1 | . | . | . | . | . | / | /

Bioassay records (PubChem)
